Five compounds from PubChem BioAssay can be followed below.

Test [1] can be described thus: reducers of endogenous Her2 protein level, primary screen, SKBR3 breast tumor cells, AlphaScreen, ATP viability (AID 461;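 active = Her2 level under about 52% in both replicate screens, with viability over 70% of control, limit read from the data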;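 as to Her2 level: lower value means less Her2 protein in the cells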;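 as to viability: percent of carrier control wells set as 100% viability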). The note with it: 18-24 h, measured here: SKBR3 viability, ATP luminescence, at 10 µM.
For test [2], the target named is Receptor tyrosine-protein kinase erbB-2 (Homo sapiens) (UniProt P04626). The description is as above. The note with it: 18-24 h, at 10 µM, stronger effect = lower value.
Sequence of Receptor tyrosine-protein kinase erbB-2 (Homo sapiens) (P04626 whole entry, looked up): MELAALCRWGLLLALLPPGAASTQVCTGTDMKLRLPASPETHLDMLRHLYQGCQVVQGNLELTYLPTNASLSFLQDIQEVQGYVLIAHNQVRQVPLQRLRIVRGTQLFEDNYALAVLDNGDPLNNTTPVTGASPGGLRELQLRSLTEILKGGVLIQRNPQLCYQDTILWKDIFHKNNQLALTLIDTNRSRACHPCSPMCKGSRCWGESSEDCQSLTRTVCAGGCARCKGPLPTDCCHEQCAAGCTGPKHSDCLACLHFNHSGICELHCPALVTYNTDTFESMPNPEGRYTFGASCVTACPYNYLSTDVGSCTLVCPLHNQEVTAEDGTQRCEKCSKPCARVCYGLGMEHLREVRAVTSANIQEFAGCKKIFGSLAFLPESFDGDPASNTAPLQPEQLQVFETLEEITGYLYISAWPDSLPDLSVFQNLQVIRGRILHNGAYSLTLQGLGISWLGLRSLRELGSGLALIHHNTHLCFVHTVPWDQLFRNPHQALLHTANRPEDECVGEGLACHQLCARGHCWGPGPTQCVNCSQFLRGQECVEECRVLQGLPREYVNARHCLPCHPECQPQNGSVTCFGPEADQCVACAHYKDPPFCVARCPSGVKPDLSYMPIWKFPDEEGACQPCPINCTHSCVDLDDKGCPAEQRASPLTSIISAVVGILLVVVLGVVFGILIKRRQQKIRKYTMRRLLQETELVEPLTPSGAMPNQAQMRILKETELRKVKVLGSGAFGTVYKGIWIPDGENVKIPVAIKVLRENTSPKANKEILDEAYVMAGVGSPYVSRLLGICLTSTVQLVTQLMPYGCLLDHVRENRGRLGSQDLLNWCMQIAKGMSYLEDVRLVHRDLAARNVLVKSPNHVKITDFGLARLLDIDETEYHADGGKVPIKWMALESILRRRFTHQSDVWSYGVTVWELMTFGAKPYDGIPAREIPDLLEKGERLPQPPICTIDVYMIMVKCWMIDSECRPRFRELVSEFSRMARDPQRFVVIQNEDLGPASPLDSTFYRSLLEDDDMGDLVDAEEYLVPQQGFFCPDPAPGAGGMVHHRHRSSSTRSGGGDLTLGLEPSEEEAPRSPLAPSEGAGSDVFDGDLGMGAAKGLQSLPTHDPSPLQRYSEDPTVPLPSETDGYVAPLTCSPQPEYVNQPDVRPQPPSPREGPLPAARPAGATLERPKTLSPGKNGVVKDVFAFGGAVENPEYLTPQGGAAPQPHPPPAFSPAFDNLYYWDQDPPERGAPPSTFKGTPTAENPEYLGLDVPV
Test [3] in a line: SK-BR-3 cell growth inhibitors, pilot screen, 24 h, human (AID 572).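 Also: compound exposure lasted between 18 and 24 h rather than exactly 24 h; 100% = carrier-treated control wells.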 The note with it: SK-BR-3 viability, CellTiter-Glo luminescence, at 10 µM, stronger effect = lower value.
The nature of test [4]: HUVEC growth inhibition – cell-based, human, primary screen (AID 575;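 active = viability at or below 30% in both replicate assays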;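 also: 100% = median of untreated cell wells with 0.1% DMSO on each plate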). The note with it: HUVEC proliferation, CellTiter-Glo luminescence, 72 h; at 10 µM; stronger effect = lower value.
Test [5] in a line: growth inhibitors of H69AR lung tumor, primary screen, human, duplicate replicates (AID 580;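 active = viability at or under a set limit in both replicates, limit being median viability minus 3 SD, cut at about 48% in these data, passing the limit was not always enough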;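 also: 100% = mean luminescence of untreated wells and 0% = no signal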). The following applies: H69AR lung tumor cells viability, ATP luminescence, 72 h; at 10 µM; stronger effect = lower value.
A short description of test [6]: reversal of MRP1-mediated doxorubicin resistance, pilot screen, H69AR cells, doxorubicin co-treatment (AID 601;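 active = viability loss from added drug above about 55%, and viability with drug at most 40%, in both replicates, limit read from the data, passing the limit was not always enough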). The following applies: CellTiter-Glo, 72 h, at 10 µM; for differential viability (reversal): stronger effect = higher value.
Test [7] is described as follows: 384-well plate pilot, post-Golgi transport modulator project, inhibition of yeast transport mutant growth (AID 636; in the data active = inhibition above about 31%). The note with it: absorbance 615 nm, about 18 h, stronger effect = higher value.
Test [8] in a line: growth suppression of yeast trafficking mutant, preliminary HTS, modulators of trafficking downstream of Golgi apparatus project, 1536-format plate, OD 615 nm (AID 637; in the data active = inhibition above about 30%). The following applies: yeast transport mutant growth, absorbance 615 nm, 18 h; stronger effect = higher value.
Test [9] can be described thus: OD615 S. cerevisiae growth inhibition, permissive medium, pilot counter-assay, permissive growth control for S. cerevisiae lifespan shortening project (AID 705;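 active = growth inhibition above 25% in both replicates, a cutoff set 3 SD above the mean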). The note with it: OD615, 24 h, at 10 µM, stronger effect = higher value.
A short description of test [10]: Restrictive medium S. cerevisiae growth inhibition, OD615, pilot screen of yeast lifespan reduction project, restrictive growth control (AID 706;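 active = growth inhibition above a set limit, 3 SD over mean compound inhibition, in both replicates, cut at about 43% in these data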;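 also: modified DeaD lifespan yeast strain shifted to restrictive glucose medium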). The following applies: OD615, 48 h, at 10 µM, stronger effect = higher value.
Test [11] is described as follows: viability gain of MRP-1-high H69AR cells under doxorubicin, pilot screen, MRP-1 activator project, CellTiter-Glo, duplicate (AID 807;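 active = viability increase at or above a cutoff of the median across tested compounds plus 3 SD, cut at about 8.5% in these data, passing the limit was not always enough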;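 also: compound pretreatment 18-22 h then 72 h combined with doxorubicin; 0% = doxorubicin alone and 100% = vehicle without doxorubicin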). The note with it: H69AR viability with doxorubicin, CellTiter-Glo luminescence; at 10 µM; stronger effect = higher value.
The nature of test [12]: growth suppression of beta-catenin knockout HCT116, pilot screen, human colon tumor cells (AID 823;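 active = cell viability at or below a set limit in both duplicate runs, the limit being the all-compound median minus 4 SD, cut at about 23% in these data, passing the limit was not always enough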;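 also: 0% = wells killed by 20 µM Hyamine and 100% = untreated DMSO cell wells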). The note with it: CellTiter-Glo, 60 h, at 10 µM, stronger effect = lower value.
A short description of test [13]: growth suppression of PTEN-deleted HCT116, pilot screen, cell-based, HCT116 clonal line, CellTiter-Glo (AID 824;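 active = viability at or below 27.92% in each of two runs, the all-compound median minus 4 SD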;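 also: 0% = 20 µM Hyamine control and 100% = vehicle cell control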). The following applies: 60 h, at 10 µM, stronger effect = lower value.
Test [14] is described as follows: inhibitors of the yeast RAM network, pilot screen, dse1pr::URA3 reporter, 5-FOA selection (AID 869;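 active = inhibition over a set limit, the all-compound mean plus 3 SD, in both replicate runs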;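 also: 0% = DMSO wells with no growth and 100% = 10 µM 1-NA-PP1 with full growth; RAM network block rescues cells from 5-FOA so hits raise OD615 growth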). The following applies: S. cerevisiae dse1pr::URA3 5-FOA growth, OD615, 2 d; at 10 µM; stronger effect = higher value; strain carries analog-sensitive mutant Cbk1 kinase.
Test [15] in a line: RAM signaling pathway blockade in yeast – S. cerevisiae, Pdr1DBD-CYC8 efflux-inhibited sensitized strain, primary screen (AID 1298;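 active = RAM network inhibition above 8.4% in each of two replicates, 3 SD over the compound average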;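 also: 0% = DMSO untreated cells without growth and 100% = 10 µM 1-NA-PP1 full growth; higher means more yeast growth rescued from 5-FOA killing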). The note with it: S. cerevisiae cbk1-as DSE1-URA3 strain, 5-FOA growth OD615, 2 d; at 50 µM; stronger effect = higher value.
Where [16] appears, read: H69AR cells + 2 uM doxorubicin, measured here: viability with 2 uM doxorubicin, stronger effect = lower value.
The mark [17] stands for this setting: H69AR cells, compound alone cytotoxicity.

Molecules are shown by their SMILES. Inconclusive results are not listed. Active and inactive are the calls of the source.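 The calls were made as follows, unless noted: active = viability at or below 10% of carrier control in both of two separate runs; inconclusive = viability at or below 10% in only one of the two runs; inactive = the rest.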

`CC1(C)Cc2ccccc2C(N)=C1C#N`: the viability is 93.5% in [1]; 93.5% (inactive) in test [3]; 87.5% (inactive) in test [4]; 93.7% (inactive) in test [5]; 83.8% in [6] (setting [16]); 93.7% in [6] (setting [17]). Further, the viability in test [12] is 89.9% (inactive); in [13], 91.8% (inactive). Moreover, in test [2], the Her2 level was 111% (inactive). Also, the differential viability (reversal) in [6] (H69AR cells + 2 uM doxorubicin) was 9.91% (inactive). Moreover, the inhibition in test [7] was 4.81% (inactive); in [8], -3.11% (inactive); in test [14], 0.81% (inactive). Also, the growth inhibition in test [9] was 4.29% (inactive); in [10], -0.06% (inactive). For the same compound, the viability increase in [11] was -0.77% (inactive). Also, the RAM network inhibition in test [15] was 0.69% (inactive).
`CN1CCN(Cc2nc3c(c(=O)n(C)c(=O)n3C)n2Cc2ccccc2Cl)CC1`: the viability in [1] was 80.5%; in test [3], 80.5% (inactive); in test [4], 86.5% (inactive); in [5], 86.9% (inactive); in test [6] (setting [16]), 79.8%; in test [6] (setting [17]), 86.9%. Also, the viability is 91.8% (inactive) in [12] and 91.3% (inactive) in test [13]. The Her2 level in [2] was 97.5% (inactive). The differential viability (reversal) in test [6] (H69AR cells + 2 uM doxorubicin) is 7.12% (inactive). Moreover, the inhibition in test [7] is -5.07% (inactive); in test [8], -2.17% (inactive); in test [14], 1.5% (inactive). Moreover, the results for the growth inhibition in test [9] and in [10] were -5.17% (inactive) and -14.4% (inactive), respectively. In addition, the viability increase in [11] was -2.56% (inactive). In addition, the RAM network inhibition in [15] is 4.45% (inactive).
On to `COc1ccc(OC)c2[nH]c(=O)c(CCNC(=O)C(C)C)cc12`, for which the viability in test [1] was 109%; in test [3], 109% (inactive); in [4], 83.2% (inactive); in [5], 88.6% (inactive); in [6] (setting [16]) it was 90.5%; in [6] (setting [17]), 88.6%. Besides, the viability in test [12] was 108% (inactive); in test [13], 103% (inactive). Further, the Her2 level in test [2] is 118% (inactive). The differential viability (reversal) in test [6] (H69AR cells + 2 uM doxorubicin) was -1.89% (inactive). For the same compound, the inhibition was -3.33% (inactive) in test [7], 1.83% (inactive) in [8] and 0.005% (inactive) in test [14]. The growth inhibition in [9] was -3.17% (inactive); in test [10], -5.05% (inactive). Moreover, the viability increase in test [11] was -0.71% (inactive). For the same compound, in [15], the RAM network inhibition was 1.31% (inactive).
Consider `CC(C)(C)SCCNC(=O)CSc1ccccc1`, for which the viability in test [1] is 102%; in test [3], 102% (inactive); in [4], 93.3% (inactive); in [5], 101% (inactive); in test [6] (setting [16]), 91%; in test [6] (setting [17]), 101%. The viability in [12] was 107% (inactive); in test [13], 98.3% (inactive). For the same compound, the Her2 level in [2] was 80% (inactive). Also, in [6] (H69AR cells + 2 uM doxorubicin), the differential viability (reversal) is 9.85% (inactive). Besides, the inhibition in test [7] was -6.22% (inactive); in test [8], 1.9% (inactive); in test [14] it was 0.055% (inactive). In addition, the results for the growth inhibition in [9] and in test [10] were -0.57% (inactive) and 9.05% (inactive), respectively. Moreover, in test [11], the viability increase was -0.61% (inactive). The RAM network inhibition in [15] was 4.54% (inactive).
With `CC(C)Cc1nnc(NS(=O)(=O)c2ccc(Cl)cc2)s1`, the viability is 91.5% in test [1]; 91.5% (inactive) in test [3]; 90.1% (inactive) in test [4]; 90% (inactive) in test [5]; 94.7% in test [6] (setting [16]); 90% in test [6] (setting [17]). Further, the viability in [12] is 99.2% (inactive); in [13] it was 96.7% (inactive). The Her2 level in test [2] is 98% (inactive). In addition, the differential viability (reversal) in test [6] (H69AR cells + 2 uM doxorubicin) was -4.72% (inactive). Also, the inhibition in [7] is -4.53% (inactive); in [8], -0.5% (inactive); in test [14], 1.43% (inactive). Also, the values for the growth inhibition in test [9] and in test [10] were -22.6% (inactive) and 3.6% (inactive), respectively. Further, in test [11], the viability increase was 2.68% (inactive). In addition, in test [15], the RAM network inhibition was 4.53% (inactive).
